Reference: the supplement of paper PMC10849652
The full data set covers some 8,800 targets. This sample favours those with a hit. About 0.5% of all pairs of compound and target were hits.

Key:
Assay in all cases: log2 fold change, soluble protein after heating vs DMSO (PISA); higher = thermal stabilisation; K562 lysate, 10 uM; active = over 0.2 and 3.5 SD of the protein, either way, in both replicates (recomputed)
[1] = compound: CN1CC[C@H](c2c(O)cc(O)c3c(=O)cc(-c4ccccc4Cl)oc23)[C@H](O)C1 [alvocidib]
How it was run: (§1)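 Values give the log-two fold change in thermal stability against solvent controls, from duplicates. Crude K562 extract at 1 mg/mL protein, made by dounce homogenisation in PBS pH 7.4 with 1 mM MgCl2, was treated with 10 μM compound for 30 min. After 3 min heating across 48°C-58°C, aliquots were pooled, adjusted to 0.5% NP-40 at 4°C and centrifuged at 21,000xg for 90 min. The supernatant was measured by TMTpro 16plex LC-MS/MS with channel sums equalised.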

[2] = compound: CN1CCc2c(c3ccccc3n2Cc2ccc(C(=O)NO)cc2)C1 [Tubastatin A]
How it was run: as §1

[3] = compound: CNC(=O)C1=CC=CC=C1NC2=NC(=NC=C2Cl)NC3=C(C=C(C=C3)N4CCOCC4)OC
How it was run: as §1

[4] = compound: CNC(=O)c1ccc(Nc2ncc(C(F)(F)F)c(NCc3nccnc3N(C)S(C)(=O)=O)n2)cc1 [defactinib]
How it was run: as §1

[5] = compound: CNc1nc(-c2ccc3c(N)n[nH]c3c2)cc(N2C[C@@H](C(=O)NC3CCCCC3)CC[C@H]2C)n1
How it was run: as §1

[6] = compound: COC(=O)N[C@@H](C)CNc1nccc(-c2cn(C(C)C)nc2-c2cc(Cl)cc(NS(C)(=O)=O)c2F)n1 [encorafenib]
How it was run: as §1

[7] = compound: COC(=O)[C@H](CCSC)NC(=O)C1=C(C=C(C=C1)NC[C@H](CS)N)C2=CC=CC=C2
How it was run: as §1

[8] = compound: COc1cc(Nc2ncc3c(n2)-c2ccc(Cl)cc2C(c2c(F)cccc2OC)=NC3)ccc1C(=O)O [alisertib]
How it was run: as §1

[9] = compound: COc1cc2nc(-c3cc(F)ccc3O)nc(N[C@@H]3CNC[C@H]3C(C)(C)O)c2cc1OC
How it was run: as §1

[10] = compound: COc1cc2ncnc(Nc3ccc(F)c(Cl)c3)c2cc1OCCCN1CCOCC1 [gefitinib]
How it was run: as §1

[11] = compound: CS(=O)(=O)CCNCc1ccc(-c2ccc3ncnc(Nc4ccc(OCc5cccc(F)c5)c(Cl)c4)c3c2)o1 [lapatinib]
How it was run: as §1

[12] = compound: CS(=O)(=O)N1CCN(Cc2cc3nc(-c4cccc5[nH]ncc45)nc(N4CCOCC4)c3s2)CC1 [pictilisib]
How it was run: as §1

[13] = compound: C[C@@H](Oc1cc(-c2cnn(C3CCNCC3)c2)cnc1N)c1c(Cl)ccc(F)c1Cl [crizotinib]
How it was run: as §1

[14] = compound: C[C@H](C1=CC=C(C=C1)C(=O)NC2=C3C=CNC3=NC=C2)N
How it was run: as §1

[15] = compound: C[C@H](Nc1ncnc2nc[nH]c12)c1cc2cccc(Cl)c2c(=O)n1-c1ccccc1 [duvelisib]
How it was run: as §1

[16] = compound: Cc1cc(Nc2cc(CN3CCOCC3)c3nc(C)c(Cc4ccc(Cl)cc4F)n3n2)n[nH]1 [gandotinib]
How it was run: as §1

[17] = compound: Cc1cc(Nc2cc(N3CCN(C)CC3)nc(Sc3ccc(NC(=O)C4CC4)cc3)n2)n[nH]1 [tozasertib]
How it was run: as §1

[18] = compound: Cc1ccc(-n2nc(C(C)(C)C)cc2NC(=O)Nc2ccc(OCCN3CCOCC3)c3ccccc23)cc1 [doramapimod]
How it was run: as §1

[19] = compound: Cc1ccc(NC(=O)c2ccc(CN3CC[C@H](N(C)C)C3)c(C(F)(F)F)c2)cc1Nc1nccc(-c2cncnc2)n1 [bafetinib]
How it was run: as §1

[20] = compound: Cc1cccc(CC(=O)N2CCc3c2ccc(-c2cn(C)c4ncnc(N)c24)c3F)n1
How it was run: as §1

UniProt P01116, sequence (P01116 whole entry, looked up): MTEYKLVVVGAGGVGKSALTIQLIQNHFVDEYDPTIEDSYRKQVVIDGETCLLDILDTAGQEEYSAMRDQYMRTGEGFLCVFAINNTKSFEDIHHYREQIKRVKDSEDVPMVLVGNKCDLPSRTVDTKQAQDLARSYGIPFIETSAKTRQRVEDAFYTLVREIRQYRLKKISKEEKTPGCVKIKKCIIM
UniProt Q8IWC1, sequence (Q8IWC1 whole entry, looked up): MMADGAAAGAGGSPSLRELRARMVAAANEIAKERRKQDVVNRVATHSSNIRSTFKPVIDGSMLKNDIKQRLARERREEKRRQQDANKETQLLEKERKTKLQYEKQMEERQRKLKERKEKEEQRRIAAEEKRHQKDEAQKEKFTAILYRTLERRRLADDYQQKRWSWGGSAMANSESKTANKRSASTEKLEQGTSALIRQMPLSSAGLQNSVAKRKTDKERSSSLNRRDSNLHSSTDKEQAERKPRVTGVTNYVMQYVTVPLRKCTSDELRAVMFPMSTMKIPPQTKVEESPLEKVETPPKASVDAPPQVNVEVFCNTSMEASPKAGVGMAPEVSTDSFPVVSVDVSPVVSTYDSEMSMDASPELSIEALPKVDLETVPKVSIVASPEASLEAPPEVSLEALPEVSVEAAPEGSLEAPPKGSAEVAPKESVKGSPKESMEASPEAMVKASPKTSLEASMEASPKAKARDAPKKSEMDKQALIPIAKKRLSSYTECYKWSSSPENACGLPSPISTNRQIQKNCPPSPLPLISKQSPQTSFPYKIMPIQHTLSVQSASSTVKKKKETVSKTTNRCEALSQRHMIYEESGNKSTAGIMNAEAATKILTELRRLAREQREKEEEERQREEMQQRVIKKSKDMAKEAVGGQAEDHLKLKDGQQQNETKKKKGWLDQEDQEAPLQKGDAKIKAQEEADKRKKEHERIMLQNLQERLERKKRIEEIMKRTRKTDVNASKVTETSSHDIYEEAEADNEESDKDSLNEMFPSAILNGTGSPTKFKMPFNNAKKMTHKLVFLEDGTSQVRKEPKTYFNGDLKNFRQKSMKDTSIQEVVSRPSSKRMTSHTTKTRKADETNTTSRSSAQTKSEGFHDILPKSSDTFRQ
UniProt Q8TC05, sequence (Q8TC05 whole entry, looked up): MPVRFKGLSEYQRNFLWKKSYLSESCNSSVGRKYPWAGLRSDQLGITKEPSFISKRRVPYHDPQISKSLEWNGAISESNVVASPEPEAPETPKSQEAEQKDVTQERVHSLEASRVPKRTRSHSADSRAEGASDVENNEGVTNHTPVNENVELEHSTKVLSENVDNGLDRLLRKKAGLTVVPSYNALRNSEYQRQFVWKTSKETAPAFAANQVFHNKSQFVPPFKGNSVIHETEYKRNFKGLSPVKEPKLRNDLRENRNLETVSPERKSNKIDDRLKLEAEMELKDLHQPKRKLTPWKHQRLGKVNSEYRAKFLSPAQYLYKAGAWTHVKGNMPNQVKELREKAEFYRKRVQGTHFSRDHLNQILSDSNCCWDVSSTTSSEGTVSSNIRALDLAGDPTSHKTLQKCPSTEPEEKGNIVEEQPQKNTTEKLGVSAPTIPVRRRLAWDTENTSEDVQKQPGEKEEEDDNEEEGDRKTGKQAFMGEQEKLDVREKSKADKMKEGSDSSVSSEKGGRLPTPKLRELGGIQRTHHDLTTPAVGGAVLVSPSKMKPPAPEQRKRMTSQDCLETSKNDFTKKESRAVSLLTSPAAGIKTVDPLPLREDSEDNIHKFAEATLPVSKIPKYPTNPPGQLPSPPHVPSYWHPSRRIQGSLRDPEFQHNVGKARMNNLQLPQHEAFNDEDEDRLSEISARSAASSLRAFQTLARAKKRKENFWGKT
UniProt Q5T3J3, sequence (Q5T3J3 whole entry, looked up): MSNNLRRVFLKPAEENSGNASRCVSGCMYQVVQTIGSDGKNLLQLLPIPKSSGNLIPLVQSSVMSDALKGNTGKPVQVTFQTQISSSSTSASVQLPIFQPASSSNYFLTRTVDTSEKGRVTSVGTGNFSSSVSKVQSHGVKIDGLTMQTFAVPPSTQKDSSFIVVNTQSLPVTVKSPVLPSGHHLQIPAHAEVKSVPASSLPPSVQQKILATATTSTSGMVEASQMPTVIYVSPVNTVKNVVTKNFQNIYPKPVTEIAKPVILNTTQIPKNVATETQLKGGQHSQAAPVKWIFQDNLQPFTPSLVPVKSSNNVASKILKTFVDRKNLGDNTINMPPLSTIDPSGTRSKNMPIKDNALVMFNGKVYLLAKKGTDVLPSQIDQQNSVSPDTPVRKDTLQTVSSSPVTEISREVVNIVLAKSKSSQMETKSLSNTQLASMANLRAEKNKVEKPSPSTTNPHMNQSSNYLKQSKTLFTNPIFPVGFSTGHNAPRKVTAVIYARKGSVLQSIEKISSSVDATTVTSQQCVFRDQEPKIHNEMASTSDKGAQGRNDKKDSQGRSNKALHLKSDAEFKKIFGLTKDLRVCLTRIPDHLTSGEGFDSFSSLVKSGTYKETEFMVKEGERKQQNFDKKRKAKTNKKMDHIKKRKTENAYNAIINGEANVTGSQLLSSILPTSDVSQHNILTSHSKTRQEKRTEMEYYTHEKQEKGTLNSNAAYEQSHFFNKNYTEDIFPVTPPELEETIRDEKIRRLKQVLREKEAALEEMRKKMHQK
UniProt O75970, sequence (O75970 whole entry, looked up): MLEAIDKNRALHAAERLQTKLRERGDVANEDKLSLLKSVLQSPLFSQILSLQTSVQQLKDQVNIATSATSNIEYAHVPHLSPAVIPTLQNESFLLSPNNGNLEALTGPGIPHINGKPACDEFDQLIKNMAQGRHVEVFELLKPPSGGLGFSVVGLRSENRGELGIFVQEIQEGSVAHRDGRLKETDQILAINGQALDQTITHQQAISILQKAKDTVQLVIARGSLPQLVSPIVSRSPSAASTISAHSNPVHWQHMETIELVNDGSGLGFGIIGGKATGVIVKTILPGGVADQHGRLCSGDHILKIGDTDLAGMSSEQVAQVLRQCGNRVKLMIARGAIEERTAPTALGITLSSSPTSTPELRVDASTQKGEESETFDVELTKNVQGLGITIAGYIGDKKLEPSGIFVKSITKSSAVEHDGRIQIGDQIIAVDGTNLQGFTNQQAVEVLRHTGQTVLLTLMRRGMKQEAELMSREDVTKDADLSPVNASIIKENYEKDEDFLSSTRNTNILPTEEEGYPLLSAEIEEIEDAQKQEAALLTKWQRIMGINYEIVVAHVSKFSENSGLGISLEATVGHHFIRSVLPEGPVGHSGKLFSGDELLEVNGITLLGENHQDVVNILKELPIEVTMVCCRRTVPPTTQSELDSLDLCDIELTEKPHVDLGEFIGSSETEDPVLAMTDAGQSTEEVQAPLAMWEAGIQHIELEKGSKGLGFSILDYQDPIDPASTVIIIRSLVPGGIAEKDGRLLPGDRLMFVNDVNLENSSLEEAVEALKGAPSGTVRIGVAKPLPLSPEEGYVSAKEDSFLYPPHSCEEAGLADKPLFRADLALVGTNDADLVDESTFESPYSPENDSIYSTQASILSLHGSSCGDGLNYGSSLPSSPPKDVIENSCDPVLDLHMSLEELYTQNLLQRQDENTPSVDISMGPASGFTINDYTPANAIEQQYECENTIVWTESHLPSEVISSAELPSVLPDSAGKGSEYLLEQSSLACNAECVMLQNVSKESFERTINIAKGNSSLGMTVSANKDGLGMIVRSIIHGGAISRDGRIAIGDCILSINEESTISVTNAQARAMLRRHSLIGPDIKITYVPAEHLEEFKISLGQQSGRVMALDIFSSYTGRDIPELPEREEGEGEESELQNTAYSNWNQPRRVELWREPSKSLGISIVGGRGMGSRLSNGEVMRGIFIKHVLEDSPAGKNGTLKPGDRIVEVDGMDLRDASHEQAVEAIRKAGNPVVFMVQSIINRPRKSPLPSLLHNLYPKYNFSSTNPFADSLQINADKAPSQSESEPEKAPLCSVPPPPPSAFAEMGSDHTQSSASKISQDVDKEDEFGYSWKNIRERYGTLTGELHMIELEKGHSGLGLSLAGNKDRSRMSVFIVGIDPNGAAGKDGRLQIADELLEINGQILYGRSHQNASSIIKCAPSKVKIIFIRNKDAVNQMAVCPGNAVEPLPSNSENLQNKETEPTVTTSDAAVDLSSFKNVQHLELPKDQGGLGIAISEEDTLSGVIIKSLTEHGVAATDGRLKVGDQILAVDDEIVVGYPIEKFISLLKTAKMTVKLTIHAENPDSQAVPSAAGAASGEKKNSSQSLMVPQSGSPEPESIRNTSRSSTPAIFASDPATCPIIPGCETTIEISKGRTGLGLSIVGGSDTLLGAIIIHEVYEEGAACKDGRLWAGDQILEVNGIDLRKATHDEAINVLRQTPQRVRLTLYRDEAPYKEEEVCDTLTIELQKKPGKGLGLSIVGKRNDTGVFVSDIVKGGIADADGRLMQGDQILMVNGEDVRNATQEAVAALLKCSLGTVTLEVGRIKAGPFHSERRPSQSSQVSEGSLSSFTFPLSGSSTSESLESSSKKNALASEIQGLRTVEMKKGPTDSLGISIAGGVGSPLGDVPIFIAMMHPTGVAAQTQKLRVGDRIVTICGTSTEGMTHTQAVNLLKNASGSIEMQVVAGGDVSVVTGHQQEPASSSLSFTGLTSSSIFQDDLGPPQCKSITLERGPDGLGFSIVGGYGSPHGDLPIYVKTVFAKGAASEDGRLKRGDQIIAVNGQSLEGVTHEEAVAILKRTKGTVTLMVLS
UniProt Q02750, sequence (Q02750 whole entry, looked up): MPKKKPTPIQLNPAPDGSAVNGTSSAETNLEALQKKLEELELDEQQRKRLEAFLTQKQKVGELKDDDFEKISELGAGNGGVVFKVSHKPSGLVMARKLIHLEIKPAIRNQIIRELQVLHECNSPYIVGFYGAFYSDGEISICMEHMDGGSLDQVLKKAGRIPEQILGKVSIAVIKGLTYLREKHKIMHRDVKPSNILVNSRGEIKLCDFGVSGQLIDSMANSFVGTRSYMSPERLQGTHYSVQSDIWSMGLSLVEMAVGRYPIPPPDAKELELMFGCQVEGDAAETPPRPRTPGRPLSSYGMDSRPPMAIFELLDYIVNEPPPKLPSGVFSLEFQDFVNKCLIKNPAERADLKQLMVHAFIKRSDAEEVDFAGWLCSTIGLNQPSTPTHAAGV

Target	log2 fold change [1]	log2 fold change [2]	log2 fold change [3]	log2 fold change [4]	log2 fold change [5]	log2 fold change [6]	log2 fold change [7]	log2 fold change [8]	log2 fold change [9]	log2 fold change [10]	log2 fold change [11]	log2 fold change [12]	log2 fold change [13]	log2 fold change [14]	log2 fold change [15]	log2 fold change [16]	log2 fold change [17]	log2 fold change [18]	log2 fold change [19]	log2 fold change [20]
MAP7D3 (UniProt Q8IWC1)	-0.063 (inactive)	0.015 (inactive)	0.037 (inactive)	-0.379 (active)	-0.011 (inactive)	0.223 (inactive)	0.013 (inactive)	0.01 (inactive)	-0.02 (inactive)	0.017 (inactive)	0.033 (inactive)	0.01 (inactive)	-0.006 (inactive)	-0.055 (inactive)	-0.068 (inactive)	0.021 (inactive)	0.066 (inactive)	0.065 (inactive)	-0.128 (inactive)	0.06 (inactive)
KIF3C (UniProt O14782)	0.033 (inactive)	-0.018 (inactive)	-0.01 (inactive)	0.157 (inactive)	0.058 (inactive)	0.101 (inactive)	0.024 (inactive)	0.247 (inactive)	0.07 (inactive)	-0.029 (inactive)	-0.172 (inactive)		-0.177 (inactive)	-0.119 (inactive)	0 (inactive)	-0.002 (inactive)	-0.394 (inactive)	-0.031 (inactive)		0.152 (inactive)
MRPL35 (UniProt Q9NZE8)	0.057 (inactive)	-0.226 (inactive)	0.01 (inactive)	0.014 (inactive)	0.033 (inactive)			0.01 (inactive)	-0.072 (inactive)	0.009 (inactive)	0.051 (inactive)	0.001 (inactive)	0.01 (inactive)	-0.207 (inactive)	-0.054 (inactive)	0 (inactive)		-0.023 (inactive)	-0.02 (inactive)	0.039 (inactive)
MDM1 (UniProt Q8TC05)	-0.527 (inactive)	0.007 (inactive)	-0.071 (inactive)	-0.126 (inactive)	-0.328 (inactive)	0 (inactive)	-0.12 (inactive)	0.018 (inactive)	-0.031 (inactive)	0.14 (inactive)	-0.004 (inactive)			-1.42 (active)	0.05 (inactive)	0.336 (inactive)	0.083 (inactive)			0.554 (active)
LRIF1 (UniProt Q5T3J3)	-0.018 (inactive)	0.075 (inactive)	-0.035 (inactive)	0.002 (inactive)	0.126 (inactive)	0.049 (inactive)	0.052 (inactive)	-0.03 (inactive)	0.234 (inactive)	-0.039 (inactive)	-0.094 (inactive)		0.019 (inactive)	-0.008 (inactive)	-0.133 (inactive)	0.006 (inactive)	0.039 (inactive)	0.026 (inactive)		-0.038 (inactive)
MBTPS1 (UniProt Q14703)	0.096 (inactive)	-0.058 (inactive)	0.013 (inactive)	-0.002 (inactive)	0.029 (inactive)	0.048 (inactive)	-0.036 (inactive)					0.012 (inactive)	-0.008 (inactive)	0.114 (inactive)	-0.006 (inactive)	-0.164 (inactive)	-0.009 (inactive)	0.01 (inactive)	-0.001 (inactive)	-0.15 (inactive)
MAP2K1 (UniProt Q02750)	0.06 (inactive)	-0.011 (inactive)	0.066 (inactive)	0.013 (inactive)	0.028 (inactive)	-0.07 (inactive)	-0.063 (inactive)	-0.036 (inactive)	0.021 (inactive)	0.029 (inactive)	-0.065 (inactive)	-0.009 (inactive)	0.001 (inactive)	0.204 (inactive)	-0.021 (inactive)	-0.042 (inactive)	0.152 (inactive)	-0.002 (inactive)	-0.027 (inactive)	-0.047 (inactive)
MRPL10 isoform 2 (UniProt Q7Z7H8)	0.024 (inactive)	-0.013 (inactive)	-0.035 (inactive)	0.023 (inactive)	0.074 (inactive)	0.031 (inactive)	0.183 (inactive)	0.028 (inactive)	-0.025 (inactive)	-0.019 (inactive)	-0.02 (inactive)	-0.041 (inactive)	-0.104 (inactive)	0.152 (inactive)	0.034 (inactive)	-0.037 (inactive)	-0.01 (inactive)	0.104 (inactive)	-0.059 (inactive)	-0.012 (inactive)
MPDZ (UniProt O75970)	0.028 (inactive)	0.117 (inactive)	0.236 (inactive)	0.053 (inactive)	0.099 (inactive)	-0.091 (inactive)	-0.032 (inactive)	-0.167 (inactive)	-0.114 (inactive)	0.228 (inactive)	0.046 (inactive)		0.127 (inactive)	0.099 (inactive)	-0.003 (inactive)	0.016 (inactive)	0.118 (inactive)	0.053 (inactive)		-0.066 (inactive)
MRPL27 (UniProt Q9P0M9)	0.082 (inactive)	-0.017 (inactive)	0.016 (inactive)		-0.028 (inactive)	-0.047 (inactive)	0.008 (inactive)	-0.019 (inactive)	0 (inactive)	0.022 (inactive)	0.02 (inactive)	0.017 (inactive)	-0.046 (inactive)	0.658 (active)	0.02 (inactive)	-0.249 (inactive)	0.029 (inactive)	0.011 (inactive)	0.012 (inactive)	-0.076 (inactive)
MAPK3 (UniProt P27361)	0.018 (inactive)	0.037 (inactive)	0.29 (active)	0.061 (inactive)	0.079 (inactive)	-0.035 (inactive)	0.05 (inactive)	-0.028 (inactive)	0.052 (inactive)	-0.018 (inactive)	-0.028 (inactive)	0 (inactive)	-0.01 (inactive)	-0.021 (inactive)	-0.01 (inactive)	0.089 (inactive)	-0.038 (inactive)	-0.023 (inactive)	0.021 (inactive)	-0.043 (inactive)
MAPK6 (UniProt Q16659)	0.133 (inactive)	-0.086 (inactive)	0.115 (inactive)	0.049 (inactive)	-0.023 (inactive)	-0.037 (inactive)	-0.092 (inactive)	-0.001 (inactive)	0.072 (inactive)	0.113 (inactive)	-0.038 (inactive)	-0.021 (inactive)	0.025 (inactive)	0.075 (inactive)	-0.008 (inactive)	-0.042 (inactive)	-0.024 (inactive)	-0.006 (inactive)	-0.028 (inactive)	-0.045 (inactive)
MANEA (UniProt Q5SRI9)	-0.078 (inactive)	-0.08 (inactive)	-0.016 (inactive)	0.062 (inactive)	-0.09 (inactive)	0.028 (inactive)	-0.07 (inactive)		0.041 (inactive)		-0.01 (inactive)	0.008 (inactive)	-0.023 (inactive)	-0.464 (active)	0.036 (inactive)	0.365 (active)	0.035 (inactive)	0.034 (inactive)	0.007 (inactive)	0.278 (inactive)
KRAS (UniProt P01116)	-0.071 (inactive)	0.059 (inactive)	-0.048 (inactive)	-0.01 (inactive)	-0.005 (inactive)	0.01 (inactive)	0.043 (inactive)	-0.016 (inactive)	-0.042 (inactive)	0.139 (inactive)	0.019 (inactive)		0.017 (inactive)	-0.078 (inactive)	0.001 (inactive)	0.044 (inactive)	-0.013 (inactive)	0.006 (inactive)		0.145 (inactive)
KRI1 (UniProt Q8N9T8)	0.017 (inactive)	-0.113 (inactive)	0.016 (inactive)	0.019 (inactive)	-0.012 (inactive)	0.038 (inactive)	0.009 (inactive)	0.042 (inactive)		-0.106 (inactive)		-0.072 (inactive)	-0.057 (inactive)	0.011 (inactive)	0.036 (inactive)	-0.022 (inactive)	0.014 (inactive)	0.023 (inactive)	0.009 (inactive)	0.045 (inactive)
MOCS3 (UniProt O95396)	-0.213 (inactive)	-0.082 (inactive)	0.111 (inactive)	-0.161 (inactive)	-0.008 (inactive)	0.056 (inactive)	-0.094 (inactive)	0.031 (inactive)		-0.231 (inactive)		0.004 (inactive)	-0.127 (inactive)	-0.176 (inactive)	0.009 (inactive)	0.227 (inactive)	0.027 (inactive)	0.072 (inactive)	-0.054 (inactive)	0.348 (inactive)
